Measured values from publication PMC4336329 (PLoS ONE, 2015).
About 14,000 (4.5%) of roughly 310,000 compounds showed an effect of 50% or more. The effect is printed as a negative number. For the sample, strong results were picked, then their nearest neighbours and some compounds at random.

The compounds below were run against human ether-à-go-go-related gene (hERG) potassium channel (human, UniProt Q12809) (assay: primary screen, population patch clamp on CHO cells stably expressing hERG; higher = less effect of the substance).
Sequence of human ether-à-go-go-related gene (hERG) potassium channel (Q12809 whole entry, looked up): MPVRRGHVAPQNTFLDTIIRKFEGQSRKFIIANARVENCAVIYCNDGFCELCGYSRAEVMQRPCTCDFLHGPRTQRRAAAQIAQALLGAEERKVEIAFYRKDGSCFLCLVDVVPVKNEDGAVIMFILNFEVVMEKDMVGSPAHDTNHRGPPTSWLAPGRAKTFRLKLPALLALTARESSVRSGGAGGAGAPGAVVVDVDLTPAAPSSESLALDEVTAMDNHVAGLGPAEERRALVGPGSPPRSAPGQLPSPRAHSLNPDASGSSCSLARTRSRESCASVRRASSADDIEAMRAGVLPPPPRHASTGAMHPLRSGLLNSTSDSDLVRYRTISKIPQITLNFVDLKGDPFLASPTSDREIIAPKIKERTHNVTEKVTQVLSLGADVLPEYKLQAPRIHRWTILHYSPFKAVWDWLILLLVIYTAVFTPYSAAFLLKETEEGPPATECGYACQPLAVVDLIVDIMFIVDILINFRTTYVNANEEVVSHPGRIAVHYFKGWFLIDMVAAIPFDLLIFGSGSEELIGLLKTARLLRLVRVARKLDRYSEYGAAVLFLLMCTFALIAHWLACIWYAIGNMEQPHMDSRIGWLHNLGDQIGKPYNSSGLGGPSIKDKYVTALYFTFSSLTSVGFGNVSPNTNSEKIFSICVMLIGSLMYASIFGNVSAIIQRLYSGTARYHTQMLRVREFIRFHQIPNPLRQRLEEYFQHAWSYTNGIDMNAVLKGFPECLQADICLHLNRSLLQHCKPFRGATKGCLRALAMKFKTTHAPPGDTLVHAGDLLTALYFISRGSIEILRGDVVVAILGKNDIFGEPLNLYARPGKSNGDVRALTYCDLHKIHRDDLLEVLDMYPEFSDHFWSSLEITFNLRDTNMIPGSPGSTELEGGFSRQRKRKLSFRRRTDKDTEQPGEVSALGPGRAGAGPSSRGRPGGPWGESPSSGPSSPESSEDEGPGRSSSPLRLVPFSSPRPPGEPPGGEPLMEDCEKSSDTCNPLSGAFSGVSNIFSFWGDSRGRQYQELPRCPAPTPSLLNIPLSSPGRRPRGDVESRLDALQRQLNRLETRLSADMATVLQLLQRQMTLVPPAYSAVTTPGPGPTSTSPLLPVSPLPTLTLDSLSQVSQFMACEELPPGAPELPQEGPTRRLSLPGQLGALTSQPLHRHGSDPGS
Experimental: Briefly, Chinese hamster ovary (CHO) cells stably expressing the hERG channel were dislodged from tissue culture flasks and dispensed into PPC plates. […] During the recording, background leak currents were estimated by a 100 ms step to -80 mV from an initial holding potential of -70 mV and subtracted from the subsequent current measurement. The campaign was conducted in two phases using slight differences in recording protocol. In the first phase, the initial voltage pulse used a 100 ms step to -30 mV from a holding potential of -70 mV, a 2 s conditioning step to +25 mV, and a 2 s test step to -30 mV. During the second phase of the screen, the potential during the conditioning step was raised to +45 mV. In both phases of the campaign, a secondary voltage pulse was applied using the same parameters as the second phase initial pulse. The initial and secondary pulses were applied in the absence of compound, and upon application of 1 μM and 10 μM test concentrations. […]
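Note: peak tail current of the secondary pulse compared with the same well before compound.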

Row | SMILES | hERG current change (%, negative = inhibition) at 10uM
1 | Cc1ccc(C)c(N=Cc2c(O)c3ccccc3oc2=O)c1 | 16.3%
2 | O=C(COc1c(Br)cc(Br)cc1Br)N/N=C/c1ccco1 | 14.2%
3 | Cl.Oc1ccccc1Nc1nc(NCc2ccco2)c2ccccc2n1 | -29.3%
4 | Cc1ccc(S(=O)(=O)NC(CC(=O)O)c2ccccc2)c(C)c1 (stereo not shown) | 5.52%
5 | CCOC(=O)CC1C(=O)NCCN1C(=O)c1c(F)cccc1F (stereo not shown) | 16.1%
6 | COc1ccccc1CC(=O)N1CCN(c2ccccc2)CC1 | 9.19%
7 | O=C(CCC(=O)NC1CCN(Cc2ccccc2)CC1)NCc1ccco1 | -1.88%
8 | COc1ccc(C)cc1S(=O)(=O)NC1CCCCC1C (stereo not shown) | 5.07%
9 | O=C(Nc1ccccc1)/C(=C\c1ccco1)NC(=O)c1ccco1 | -6.57%
10 | O=C(NC1CCC(O)CC1)c1ccc(-c2ccc(Cl)cc2)o1 (stereo not shown) | -21.8%
11 | COc1ccc2c(c1)[nH]c1c(C)nccc12.Cl | -28%
12 | O=C1OCCC1Sc1nnc(-c2ccccc2Cl)n1Cc1ccccc1 (stereo not shown) | 2.19%
13 | COc1ccc(CN(CC(=O)NCc2ccc(F)cc2)C(=O)c2csnn2)cc1 | -58.5%
14 | C/C(=N\N=c1/sc2ccccc2n1C)c1ccc(N2CCOCC2)cc1 | 18.9%
15 | CC1(C)Cc2c(C#N)c(NCc3ccco3)nc(-c3ccco3)c2CO1 | -8.94%
16 | COc1cccc(-c2nc(N3CCCC3)c3ccccc3n2)c1O | -5.65%
17 | O=C(CCc1ccccc1)NNC(=O)C1CCCCC1 | -2.12%
18 | c1csc(CNc2ncnc3nc[nH]c23)c1 | -2.79%
19 | CCCN(CCC)C1Sc2ccc(C(=O)OC)cc2NC1=O (stereo not shown) | -9.31%
20 | COc1cccc(OC)c1OCC(O)CN1CCN(c2ccccc2)CC1.Cl (stereo not shown) | -33.3%
21 | Oc1ccccc1-c1nc(NCCN2CCOCC2)c2ccccc2n1 | -26.2%
22 | CCn1c(NCc2cc(OC)ccc2OC)nc2ccccc21 | -22.8%
23 | c1ccc(-c2ccccc2OCCN2CCCC2)cc1 | -26.6%

Row | SMILES | hERG current change (%, negative = inhibition) at 10uM
24 | Fc1ccc2c(c1)nnn2C1CCN(Cc2c(Cl)cccc2Cl)CC1 | 7.11%
25 | COc1ccc(-c2cc3ccccc3[nH]2)cc1 | 7.8%
26 | COc1ccccc1NC(=O)CN1CCN(CC(=O)Nc2cc(NC(C)=O)ccc2OC)CC1 | -50.3%
27 | Nc1cccc2c1C(=O)N(CCOc1ccccc1F)C2=O | 20.2%
28 | Cc1cc(C(=O)CSc2nnc(-c3ccc(Cl)cc3)n2C)c(C)n1CC1CCCO1 (stereo not shown) | 8.08%
29 | O=C(C1CCCN(S(=O)(=O)c2cc(Cl)ccc2Cl)C1)N1CCOCC1 (stereo not shown) | -33.2%
30 | c1c(CC2CCCC2)nnn1C[C@H]1CC[C@@H]([C@@H]2CC[C@H](Cn3cc(CC4CCCC4)nn3)O2)O1 | -57.6%
31 | Nc1c(C(=O)NC2CCCC2)c2nc3ccccc3nc2n1CC1CCCO1 (stereo not shown) | -4.67%
32 | O=C(COc1ccc(Cl)cc1)Nc1ccc(N2CCN(C(=O)c3ccco3)CC2)cc1 | -21.1%
33 | CC(C)c1nnc(NC(=O)CC(=O)Nc2ccccc2C(=O)O)s1 | 4.72%
34 | COc1ccc(CCN(C)CCC(=O)Nc2cccc(C)c2)cc1OC.Cl | -65.8%
35 | C[C@@H](C(=O)NC1CCCC1)N1C(=O)N2CCc3c([nH]c4ccccc34)[C@@]2(C)C1=O | -27.5%
36 | Cc1ccc(/C=N/NC(=O)Cn2cnc3ccccc32)o1 | 3.48%
37 | CN(c1ccc(OCC(=O)OCC(=O)Nc2ccc(Br)cc2)cc1)S(=O)(=O)c1cccs1 | -0.388%
38 | COCCOCC(O)CN1CCN(c2ccccc2)CC1.O=C(O)C(=O)O (stereo not shown) | -3.37%
39 | CCS(=O)(=O)N1CCN(Cc2c[nH]c3ccccc23)CC1.O=C(O)C(=O)O | 5.44%
40 | O=C(c1ccccc1)N1CN2CN(C(=O)c3ccccc3)CC([N+](=O)[O-])(C2)C1 | 21.8%
41 | Cc1cc(C(=O)OCC(=O)Nc2cccc(S(=O)(=O)N3CCOCC3)c2)c(C)o1 | -19.6%
42 | Cc1ccc(C)c(S(=O)(=O)N2CCN(C(=O)CNC(=O)c3ccc4ccccc4c3)CC2)c1 | -28.1%
43 | Cc1ccc(C(=O)N/C(=C\c2cn(C)c3ccccc23)C(=O)NCCCN2CCOCC2)cc1 | 0.137%
44 | COc1ccc(NC(=O)Cn2nnc(C(=O)NCc3ccc4c(c3)OCO4)c2N)c(OC)c1 | 18.1%
45 | CCOc1ccc2nc(N3CCC(C(=O)NCCCN4CCOCC4)CC3)sc2c1 | -17.7%
46 | O=C(Nc1ccnn1C1CCN(Cc2ccccc2)CC1)C1CCCC1 | -36.7%

Row | SMILES | hERG current change (%, negative = inhibition) at 10uM
47 | COc1ccc2c(c1OC)C(=O)N(c1ccc(O)cc1)C2 | 13.5%
48 | CCNC(=S)NC1CC2CCC(C1)N2Cc1ccccc1 (stereo not shown) | -20.3%
49 | COc1ccccc1C(=O)Nc1ccnn1C1CCN(C(=O)c2ccoc2C)CC1 | -62.9%
50 | O=C(C1=C[C@@H](c2csc3ccccc23)C[C@@H](OCc2ccc(CO)cc2)O1)N1CCOCC1 | -27.5%
51 | Cc1ccc(C(=O)c2ccc(N3CCN(C)CC3)c([N+](=O)[O-])c2)cc1 | -68.8%
52 | COc1ccc(C(=O)C2CN(C)CC2C(=O)c2ccc(OC)cc2)cc1 (stereo not shown) | -57.9%
53 | COc1ccccc1C(=O)N1CCN(C2CCN(Cc3ccccc3)CC2)CC1 | -23.2%
54 | Fc1ccc(N/N=C/c2ccncc2)c(F)c1 | -9.23%
55 | COc1cc(C(=O)N2CCC(c3nc(-c4cccnc4)no3)CC2)cc(OC)c1OC | -8.08%
56 | CCCCCCCCCCC[N+](C)(C)CC/C=C1/c2ccccc2Sc2ccc(Cl)cc21.[Br-] | -32.8%
57 | FC(F)(F)c1ccccc1NC(=S)N1CCN(c2ccccn2)CC1 | 5.12%
58 | COc1cc(C(=O)N/N=C/c2ccc(OC(=O)c3ccccc3Cl)c(OC)c2)ccc1O | 13.4%
59 | CC1CCC(NC(=O)COC(=O)c2ccco2)CC1 (stereo not shown) | 7.07%
60 | CCOc1ccc(N)c(SSc2cc(OCC)ccc2N)c1 | 19.3%
61 | COc1ccc(CCN(C)C(=O)C2CCN(Cc3cccc(OC)c3OC)CC2)cc1OC.O=C(O)C(=O)O | -3.13%
62 | COC(=O)CCCC(=O)N1CCC(CCC(=O)NCc2ccc(F)cc2)CC1 | -24%
63 | CCN(CC)S(=O)(=O)c1ccc(N2CCOCC2)c(NC(=O)c2ccccc2)c1 | -25.6%
64 | COc1ccc(NC(=O)OCCN2CCN(Cc3ccccc3)CCC2=O)cc1 | -9.25%
65 | CNC(=O)C(C)Sc1ccc(S(=O)(=O)N2CCOCC2)cn1 (stereo not shown) | -0.356%
66 | Cc1c(NC(=O)c2noc3c2CCc2ccccc2-3)c(=O)n(-c2ccccc2)n1C | -52.9%
67 | Cc1ccc(C(C(=O)NC2CCCCC2)N(Cc2cccnc2)C(=O)C2COc3ccccc3O2)o1 (stereo not shown) | -59.7%
68 | CCOC(=O)c1sc(NC(=S)NC(=O)C2CCCC2)cc1C | 7.72%
69 | CC(C)NS(=O)(=O)c1ccc(NC(=O)NC2CCCCC2)cc1 | 1.79%

Row | SMILES | hERG current change (%, negative = inhibition) at 10uM
70 | C=CCN1CCN(C(c2ccccc2OC)c2nnnn2C(C)(C)C)CC1.Cl (stereo not shown) | -0.19%
71 | Cc1ccc(C(=O)COc2cc(O)c3c(=O)cc(-c4ccccc4)oc3c2)cc1 | 24.6%
72 | O=C(Cc1ccc([N+](=O)[O-])cc1)N1CCCCCC1 | -21.9%
73 | O=C(c1ccc(Cl)cc1)N1CCN(C(=O)C2CCCCC2)CC1 | -2.89%
74 | CN(c1ccc(OCC(=O)OCC(=O)Nc2ccc(F)cc2)cc1)S(=O)(=O)c1ccc(Cl)cc1 | -59.2%
75 | COc1ccc(C)cc1S(=O)(=O)NCC(c1ccco1)N1CCc2ccccc2C1 (stereo not shown) | -62.8%
76 | COc1cc(OC)cc(-c2c(-c3cccs3)c3cc(-c4ccc(OC)c(F)c4)ccc3n2C)c1 | 12.3%
77 | C/C(=N\NC(=O)c1cccs1)C(C)(C)C | 5.21%
78 | Cc1c(C(=O)NCC2CCCO2)sc2nc(-c3ccc(F)cc3)cn12 (stereo not shown) | -29.7%
79 | O=C(Nc1ccc(F)cc1F)C1CCCN1S(=O)(=O)c1ccc(-c2ccc(=O)[nH]n2)s1 (stereo not shown) | -33.5%
80 | COc1cccc(NC(=O)CSc2nc3c(sc4ccccc43)c(=O)n2CCN(C)C)c1.Cl | -65.5%
81 | COC(=O)c1cc(S(=O)(=O)NCC2CCN(Cc3ccc(C)cc3)CC2)cn1C | -52%
82 | CNC(=O)N1c2ccccc2NC(=O)CC1C (stereo not shown) | 9.32%
83 | NCCN=C1NS(=O)(=O)c2ccccc21 | 0.316%
84 | Cc1cc(C)c(C(=O)N(C)CC2CCCN(CCc3ccccc3F)C2)o1 (stereo not shown) | -70.4%
85 | Cc1oc(-c2ccc(Cl)cc2)nc1CN1CCCC(C(=O)N2CCOCC2)C1 (stereo not shown) | -53.8%
86 | CCOC(=O)C1CCN(C(=O)c2ccc3c(c2)S(=O)(=O)c2ccccc2C3=O)CC1 | -76.6%
87 | CCCCCN(C(=O)NC(=O)NC(C)CC)S(C)(=O)=O (stereo not shown) | 9.23%
88 | Cc1ccccc1NC(=S)N(CCN1CCOCC1)Cc1ccccc1F | 30.1%
89 | O=C(Nc1ncn[nH]1)c1cc(S(=O)(=O)Nc2cccc(C(F)(F)F)c2)ccc1Cl | 17.8%
90 | CCC1=C2CC[C@H]3C(=O)N(CC)C(=O)[C@H]3[C@H]2[C@@]2(Cc3ccccc3)C(=NCCOC)OC(=O)N2C1=O | 10%
91 | CCOc1ccc(NC(=O)C2CCCN(c3c(CC)c(C)nc4ncnn34)C2)cc1 (stereo not shown) | -65.8%
